Reference: the supplement of paper PMC6555819

Each sequence was assayed on LXRa:RXRa (NR concentration 270 nM, RXRa partner concentration 90 nM) (assay: PBM binding z-score (relative to random genomic background probes); higher = stronger binding; sequences stand for … in GC…GCGATTGACAGCGTAGAATGAAGG).
In short: (§1)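 Ligand-free nuclear receptor dimers were applied to custom Agilent 4×180K protein-binding microarrays whose double-stranded probes carried direct-repeat seeds, single-nucleotide variants, half-site ablations and random human genomic background sequences in 34-nt variable regions. Incubation lasted 1 h. Binding z-scores were computed against the random background probes from regression-normalized fluorescence.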

| Sequence | PBM binding z-score |
| --- | --- |
| CCTTAAGGGTCAAGGTTATAGCACGGGTGGTACG | 5.38 |
| GCGAGCAGGCCATTTGGGTCACTCAATGACGGGC | -0.0343 |
| CGAACTAGGTCATCTAGGACAGTGAATACATTGA | 2.49 |
| CCAGACAGGTGAAAGGTACCTCAGTCTGGTACGC | 0.27 |
| GCAGACAGGTAAAACGCAGGTAACTCAGGGTGGC | -0.37 |
| CCTCGCAGGCCAATCTGGGTCACTCAAGGCTTGA | 1.48 |
| GGAACGAGGGCATTCTAGTTGATAGCATGGCGAT | 1.08 |
| CCTACTAGGCCATTCAGAGGTCATTGATCATATG | 4.52 |
| AGAACGACGGCACGCTGAGTTGATAGCAGAGTAG | -0.427 |
| TCTGCTAGGTTAGTTGGTCAGCTAACGAGCTGCC | -0.402 |
| ATCTCTAGGTAACAAGTTCAGTGTAAGAGAGGAC | 0.672 |
| ATCGAAAGGTCGTGAGGTGAGTAGACAGAAAGGC | 4.15 |
| CCTACTGGGCCACGAAAGCTCATTGATTCAGTGA | -0.413 |
| AGAACGAGGGCAATGAGTTGATGGCACGGGTGGC | 0.254 |
| CCTACTGGGCCAAGGTTATTGATCAGTCAAAGCA | 0.594 |
| CCTTACGGGTCAAGGTTTTAGCACGGGTGGTACG | 3.1 |
| TCTTGTAGACCAATAGAGGTTAAGAAAGTGCGCT | 3.66 |
| ACAGACAGGTGAGTGAAGGTAACTTAGCTGGACG | 0.0601 |

What follows are sequences tested on LXRa homodimer (NR concentration 270 nM) in the same assay as above.
In short: as §1

| Sequence | PBM binding z-score |
| --- | --- |
| TCTCGGAGGACACGATGGTCAGAGCTTTCCAGAG | -0.822 |
| GCTTACGGATCAAAGGTTATAGCATGAATAGAAT | 0.189 |
| CTACCAAGGTGAACAAGGTCGTCGATTACTATTC | 0.0578 |
| AATACAGGGTCATCGTAGGCCAGTGTACGCACAG | 2.35 |
| CCTGCTAGGTCATGGTCAGATAATCTACAGTATG | 0.343 |
| CGAACTAGGTCAAAGGTCAAAGTCGAGCCAACCA | 5.37 |
| AATACAGGGTCATTGTAGGCCAGAGTACGCACAG | 3.2 |
| AGAATGAGGTTATACGTAGATCAGGGATGAAAGT | 0.0703 |
| ATCGAAAGGTCGAGGTGAGTTTAGAGAAAGGGAA | -0.00415 |
| TGAATGAGGTGATAAGATCAGGGAACGTTGCAAA | -0.391 |
| ATCGAAAGGTCGAAGGTTAGTATACCCACCCGAA | 0.517 |
| TCATATAGGTAAAGGGTGAAAGTCGGTGTGGTAA | 0.489 |
| CCTTACGGGTCAAGGTTATAGCGCGGGTGGTACG | 0.129 |
| CATCCAAGGTCAGAGAGGTCAGTGAATGCCGAGT | 4.54 |
| CCTTACGGGGCACTGACAGGTTATAGCATTTGGA | -0.267 |
| TGAATGAGGTTAAAAATCAGGGAACGTGGCGTCG | -0.491 |
| TTACCAAGGTGAAAGGTTGTTGATGCACGCCTTG | -0.416 |
| CCTAGCAGGCCCGGGTCACTCAAGCATTTCGCTT | -0.362 |
| AGTCAAAGTTCACCAGGTAACGTAAGATTCAGCT | 3.52 |
| TCTTGTAGATCAAGCCGGTTAAGAAAGCCTGAGT | -0.282 |

| Sequence | PBM binding z-score |
| --- | --- |
| TCGAGTAGGTTAGGGGCCTTCAGAATGGCGTCGA | -0.797 |
| GCTGGGAGGACAAGGTCAGAGCTTTGTCCGTAGA | -0.27 |
| CCTTAAGGGTCAAGGTTATAGCACGGGTGGTACG | 1.06 |
| GCGAGCAGGCCATTTGGGTCACTCAATGACGGGC | -0.692 |
| CGAACTAGGTCATCTAGGACAGTGAATACATTGA | 0.484 |
| CCAGACAGGTGAAAGGTACCTCAGTCTGGTACGC | -0.338 |
| GCAGACAGGTAAAACGCAGGTAACTCAGGGTGGC | -0.412 |
| CCTCGCAGGCCAATCTGGGTCACTCAAGGCTTGA | -0.253 |
| GGAACGAGGGCATTCTAGTTGATAGCATGGCGAT | -0.665 |
| CCTACTAGGCCATTCAGAGGTCATTGATCATATG | 7.03 |
| AGAACGACGGCACGCTGAGTTGATAGCAGAGTAG | -0.906 |
| TCTGCTAGGTTAGTTGGTCAGCTAACGAGCTGCC | -0.882 |
| ATCTCTAGGTAACAAGTTCAGTGTAAGAGAGGAC | 0.835 |
| ATCGAAAGGTCGTGAGGTGAGTAGACAGAAAGGC | 0.0462 |
| CCTACTGGGCCACGAAAGCTCATTGATTCAGTGA | -0.683 |
| AGAACGAGGGCAATGAGTTGATGGCACGGGTGGC | -0.585 |
| CCTACTGGGCCAAGGTTATTGATCAGTCAAAGCA | -0.113 |
| CCTTACGGGTCAAGGTTTTAGCACGGGTGGTACG | 0.107 |
| TCTTGTAGACCAATAGAGGTTAAGAAAGTGCGCT | 0.598 |
| ACAGACAGGTGAGTGAAGGTAACTTAGCTGGACG | -0.497 |

The sequences below were run on LXRb:RXRa (NR concentration 270 nM, RXRa partner concentration 90 nM) in the same assay as above.
In short: as §1

| Sequence | PBM binding z-score |
| --- | --- |
| TCTCGGAGGACACGATGGTCAGAGCTTTCCAGAG | -0.381 |
| GCTTACGGATCAAAGGTTATAGCATGAATAGAAT | 2.49 |
| CTACCAAGGTGAACAAGGTCGTCGATTACTATTC | 1.95 |
| AATACAGGGTCATCGTAGGCCAGTGTACGCACAG | 4.64 |
| CCTGCTAGGTCATGGTCAGATAATCTACAGTATG | 1.93 |
| CGAACTAGGTCAAAGGTCAAAGTCGAGCCAACCA | 7.03 |
| AATACAGGGTCATTGTAGGCCAGAGTACGCACAG | 5.09 |
| AGAATGAGGTTATACGTAGATCAGGGATGAAAGT | 1.68 |
| ATCGAAAGGTCGAGGTGAGTTTAGAGAAAGGGAA | 2.76 |
| TGAATGAGGTGATAAGATCAGGGAACGTTGCAAA | -0.155 |
| ATCGAAAGGTCGAAGGTTAGTATACCCACCCGAA | 3.05 |
| TCATATAGGTAAAGGGTGAAAGTCGGTGTGGTAA | 1.71 |
| CCTTACGGGTCAAGGTTATAGCGCGGGTGGTACG | 2.75 |
| CATCCAAGGTCAGAGAGGTCAGTGAATGCCGAGT | 4.58 |
| CCTTACGGGGCACTGACAGGTTATAGCATTTGGA | 0.0491 |
| TGAATGAGGTTAAAAATCAGGGAACGTGGCGTCG | 1.1 |
| TTACCAAGGTGAAAGGTTGTTGATGCACGCCTTG | 1 |
| CCTAGCAGGCCCGGGTCACTCAAGCATTTCGCTT | 1.25 |
| AGTCAAAGTTCACCAGGTAACGTAAGATTCAGCT | 3.85 |
| TCTTGTAGATCAAGCCGGTTAAGAAAGCCTGAGT | 0.245 |

| Sequence | PBM binding z-score |
| --- | --- |
| TCGAGTAGGTTAGGGGCCTTCAGAATGGCGTCGA | -0.221 |
| GCTGGGAGGACAAGGTCAGAGCTTTGTCCGTAGA | 1.45 |
| CCTTAAGGGTCAAGGTTATAGCACGGGTGGTACG | 4.67 |
| GCGAGCAGGCCATTTGGGTCACTCAATGACGGGC | 0.145 |
| CGAACTAGGTCATCTAGGACAGTGAATACATTGA | 2.12 |
| CCAGACAGGTGAAAGGTACCTCAGTCTGGTACGC | 0.286 |
| GCAGACAGGTAAAACGCAGGTAACTCAGGGTGGC | -0.448 |
| CCTCGCAGGCCAATCTGGGTCACTCAAGGCTTGA | 0.914 |
| GGAACGAGGGCATTCTAGTTGATAGCATGGCGAT | 0.264 |
| CCTACTAGGCCATTCAGAGGTCATTGATCATATG | 4.15 |
| AGAACGACGGCACGCTGAGTTGATAGCAGAGTAG | -0.149 |
| TCTGCTAGGTTAGTTGGTCAGCTAACGAGCTGCC | -0.708 |
| ATCTCTAGGTAACAAGTTCAGTGTAAGAGAGGAC | 0.727 |
| ATCGAAAGGTCGTGAGGTGAGTAGACAGAAAGGC | 2.98 |
| CCTACTGGGCCACGAAAGCTCATTGATTCAGTGA | -1 |
| AGAACGAGGGCAATGAGTTGATGGCACGGGTGGC | -0.493 |
| CCTACTGGGCCAAGGTTATTGATCAGTCAAAGCA | 0.269 |
| CCTTACGGGTCAAGGTTTTAGCACGGGTGGTACG | 2.74 |
| TCTTGTAGACCAATAGAGGTTAAGAAAGTGCGCT | 1.84 |
| ACAGACAGGTGAGTGAAGGTAACTTAGCTGGACG | -0.508 |
